Rows were chosen to be rich in hits. Some 19% of all compounds tested hit in one or more screens of this group.
HT1080 IDH1KD tx: toxicity to HT-1080 IDH1 knockdown cells (counter line); 360,000 tested, 2% active; Potency, µM (doses to about 46.1 µM), for the others: at the highest dose activity, negative = toxicity, hits mostly cytotoxic; HT-1080 IDH1 knockdown viability, ATP luminescence, 48 h;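 also: potency is read from the fitted curve at half-maximal effect; 0% = DMSO wells and -100% = cell-free medium wells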
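Viability of IDH1-knockdown HT-1080 fibrosarcoma cells was assessed by CellTiter-Glo after 48 h at 37 °C with titrated compound; concentration-effect curves were classified by fit quality and response size.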
TDP1 cell CPT: DT40-hTDP1 cell growth loss with CPT. chicken DT40 Tdp1-/-;hTDP1 cells + 20 nM CPT, ATP luminescence, 48 h. 420,000 tested, 12% active. Potency, µM (highest dose often 46.2 µM), inactives show at the top dose activity change, negative = growth inhibition, most hits filed as inhibitors; also: potency is read from the fitted curve at half-maximal effect; nearly all actives have a fitted effect of over 55% in size
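Chicken DT40 Tdp1-/- cells stably complemented with human TDP1 were seeded at 400 cells/well in medium containing 20 nM camptothecin, exposed to pin-transferred compounds, and grown at 37 °C for at least 48 hr. Viability was read as ATP luminescence.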
DT40 TDP1 no CPT: qHTS for Inhibitors of human tyrosyl-DNA phosphodiesterase 1 (TDP1): qHTS in cells in absence of CPT; DT40 Tdp1-/- hTDP1 cells, no CPT, ATP luminescence, 48 h; Potency, µM (titrated, usually from 46.2 µM), inactives show top-dose activity change, negative = growth inhibition, usual class: inhibitors; 420,000 tested, 15% active; AID 686978, 2013; also: potency is read from the fitted curve at half-maximal effect; nearly all actives have a fitted effect of over 55% in size
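Readout: luminescence from CellTiter-Glo after 30 min in the dark at RT. Cells: DT40 Tdp1-/- with stable hTDP1, 400/well. Exposure: compounds alone, ≥48 hr, 37 °C.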
HT1080NT lethal: kills 2HG-producing HT-1080-NT fibrosarcoma cells | HT-1080-NT fibrosarcoma viability, CellTiter-Glo ATP luminescence, 48 h | 360,000 tested, 1.6% active | AID 686970 | Potency, µM (highest dose often 46.1 µM), for inactives: at the highest dose activity, negative = less viability, hits mostly cytotoxic;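 also: NT is the 2HG producing partner of a matched IDH1 knockdown line; potency is read from the fitted curve at half-maximal effect; 0% = DMSO-treated cells and -100% = media-only wells without cells; nearly all actives have a fitted effect of over 55% in size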
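Toxicity toward the 2HG-producing NT line was scored as %Activity, normalised to DMSO and no-cell wells, from CellTiter-Glo luminescence after 48 hours' treatment.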
IL1B secr inh: inhibitors of inflammasome signaling (IL-1 beta secretion). THP-1 LPS/ATP IL-1B secretion, AlphaLISA, 16 h; active compounds read low. activity change, % at 57.5 µM. 360,000 tested, 4.7% active. AID 743279; in the data active = activity change below about -50%; inconclusive = mostly about -30% to -49%
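THP-1 cells pretreated 1 hr with compounds (up to 57.5 uM final), then stimulated with LPS (250 ng/mL final) plus ATP (1.25 mM final); secreted IL-1B measured by AlphaLISA after 16 hr, decreased signal indicating inhibition.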
* hit, by the source's call; u = inconclusive; x = no result given. Unless noted, calls follow the shape of the dose curve; as a rule, active = well fitted curve in the direction sought with a large enough effect; inconclusive = small, poorly fitted or top-dose-only effect, or another doubt; inactive = no such curve, though single readings can be large; an effect the other way counts as inactive or inconclusive. Unless noted, % is scaled to controls: 0 for no effect and ±100 for the full control effect.

SMILES	HT1080 IDH1KD tx	TDP1 cell CPT	DT40 TDP1 no CPT	HT1080NT lethal	IL1B secr inh
Cc1cc(NC(=O)C2CC2)n(-c2nc3ccccc3s2)n1	-1%	2%	-30%	-2%	13
NC(Cc1ccccc1)c1csc(NC(=O)Nc2ccccc2Oc2ccccc2)n1 (stereo unspecified)	u	-110%	21µM*	u	u
COc1ccc(C(C(=O)NC2CCCC2)N(C(=O)c2ccoc2C)c2ccccc2)cc1 (stereo unspecified)	-1%	u	u	-18%	-3
CCOc1ccc2nc(N3CCC(C(=O)Nc4nnc(CC)s4)CC3)sc2c1	-3%	-26%	-1%	-3%	3
COc1ccccc1NC(=O)Nc1nc(CC(=O)NCc2cccnc2)cs1	4%	u	-14%	-1%	4
O=c1c2c(nc3c(-c4ccccc4)c[nH]n13)CCCC2	-8%	23µM*	23µM*	-6%	-10
CCCCCC(=O)N1CCCC(c2nc(-c3ccc(OC)cc3)no2)C1 (stereo unspecified)	-8%	u	23µM*	2%	u
CC1Cc2ccccc2N1C(=O)CSc1nnc2n1C(C)(C)Cc1ccccc1-2 (stereo unspecified)	1%	21µM*	21µM*	1%	0
Cc1nc(N2CCOCC2)c2c(C(=O)N3CCN(c4ccccc4F)CC3)c(C)oc2n1	x	2%	-24%	x	x
CSCCC(NC(=O)c1ccccc1Br)C(=O)N1CCCCCCC1 (stereo unspecified)	-7%	-12%	-19%	-1%	-3
CNC(=S)N(Cc1cccs1)Cc1cc2ccc(OC)cc2[nH]c1=O	-18%	u	18µM*	-7%	-10
N=C1N=C(N)c2cc3ccccc3cc21	x	u	24µM*	x	x
Cc1n[nH]c(C)c1CCCCOc1ccccc1[N+](=O)[O-]	-15%	21µM*	u	-4%	-13
CCn1cc(C(=O)NCc2ccccc2OC)c(=O)c2cc(S(=O)(=O)N3CCCCC3)ccc21	x	18µM*	u	x	x
Cc1cc(=O)oc2cc(O)cc(OCc3ccccc3)c12	10%	u	16µM*	10%	38
Cc1cc(C)c(C)c(S(=O)(=O)Nc2ccc3cn[nH]c3c2)c1C	-27%	u	21µM*	-20%	6
CC1(c2nnnn2-c2ccc3c(c2)OCCO3)CCC(=O)N1CC(F)(F)F (stereo unspecified)	12%	-20%	-19%	13%	60
COc1ccc(C2/C=C\CN(C(=O)c3ccc(C)cc3)CC(=O)N2Cc2ccc(F)cc2)cc1 (stereo unspecified)	-10%	-30%	u	-2%	7
Cn1c(=O)c2c(nc(CN3CCc4ccccc4C3)n2CC(=O)c2ccccc2)n(C)c1=O	u	18µM*	26µM*	u	10
C=CCN1C(=NC(=O)COc2ccc(Cl)cc2)SC2CS(=O)(=O)CC21 (stereo unspecified)	-5%	-32%	-22%	0%	9
Cc1cc(Br)ccc1N=C1C(=O)Nc2ccccc21	8%	7%	-6%	-2%	29
O=[N+]([O-])c1ccc(/C=C2\C=C(C(O)c3ccc([N+](=O)[O-])cc3)c3ccccc32)cc1 (stereo unspecified)	x	6.3µM*	4.5µM*	x	x
CC(C)(C)NC(=O)NC(=O)COC(=O)CCC1CCCC1	0%	-4%	u	-7%	-15
CC(C)(C)OC(=O)N1CCC(c2c(C(=O)N3CCN(C(=O)c4ccco4)CC3)cnn2-c2ccc(F)cc2F)CC1	3%	u	u	0%	-16
C[C@H](CO)N1C[C@H](C)[C@@H](CN(C)C(=O)c2ccc(N3CCN(C)CC3)cc2)OCc2cnnn2CCCC1=O	17%	-5%	-7%	17%	-19
SMILES	HT1080 IDH1KD tx	TDP1 cell CPT	DT40 TDP1 no CPT	HT1080NT lethal	IL1B secr inh
COc1ccc(CCNC(=O)CCc2c(C)nc3cc(-c4ccccc4)nn3c2C)cc1OC	x	16µM*	26µM*	x	x
Cc1ccc(-n2ncc(C(=O)N3CCN(c4cccc(C)c4C)CC3)c2C2CCNCC2)c(C)c1	x	8.2µM*	16µM*	x	x
COc1ccc(CN2CCN(C3CCC3)CC2CCO)c(F)c1 (stereo unspecified)	-6%	-12%	-10%	-3%	20
COC(=O)[C@@]12C[C@@H](CC(=O)NCc3ccc(C)o3)C(=O)N(Cc3ccco3)C1=CCC(C)(C)C2	-11%	u	u	1%	-11
Nc1c(CC(=O)O)cccc1C(=O)c1ccccc1	x	11%	1%	x	x
CCc1ccc(NC(=O)c2ccc3c(c2)CCN3S(C)(=O)=O)cc1	-18%	u	26µM*	-11%	-23
Cc1nc(-c2ccccc2)sc1C(=O)/C=C/c1ccc(Cl)cc1	11%	15µM*	23µM*	8%	-86*
Cc1nn2c(NCCN(C)C)c3c(nc2c1-c1ccccc1)CCCC3	15µM*	0.58µM*	1µM*	15µM*	-58*
COc1cc(OC)cc(C(=O)Nc2ccc3nc4n(c(=O)c3c2)CCCCC4)c1	-21%	u	12µM*	-30%	-10
COc1cc2c(cc1OC)CN(C(=O)CCCN1C(=O)c3ccccc3C1=O)CC2	-7%	-11%	-17%	5%	45
CN(C)C1=NC[C@H](Cc2ccccc2)N1CCCC1CCCCC1	u	7.3µM*	6.5µM*	-16%	u
Cc1cc([N+](=O)[O-])ccc1NC(=O)C(C)N1CCN(c2ccccn2)CC1 (stereo unspecified)	1%	-26%	u	1%	-11
CC(C)Cn1c(SCC(=O)NC2CC2)nc2ccccc21	-3%	-1%	u	-1%	16
Cc1ccc(NCC(=O)N/N=C/c2cc(O)ccc2[N+](=O)[O-])cc1	3%	1%	1%	5%	2
O=C(CO/N=C/c1ccc(OC(F)F)cc1)NC1CCCCCC1	-1%	u	u	-14%	-57*
Cc1ccc(Nc2cc(C)c3c(O)cccc3n2)cc1C	-25%	21µM*	15µM*	-26%	-9
Brc1cccc(CNCc2ccncc2)c1	5%	7%	-17%	3%	40
O=C(NC1CC1)c1ccc2c(c1)N(Cc1ccc(Cl)cc1)CCS2	-20%	u	u	-8%	-17
C=CC(N)CCC(=O)O (stereo unspecified)	x	-11%	0%	x	x
COC(=O)C(NC(=O)CCc1c(C)nc2cc(-c3cccc(F)c3)nn2c1C)C(C)C (stereo unspecified)	x	u	18µM*	x	x
COc1ccccc1NC(=O)C1CCN(S(=O)(=O)c2ccc3c(c2)CC(C)N3C(C)=O)CC1 (stereo unspecified)	-1%	u	u	1%	36
CC(C)Cn1c(N)c(C(=O)COC(=O)c2c(F)cccc2F)c(=O)n(C)c1=O	-2%	-26%	-13%	1%	4

Screening results as filed in PubChem.
